Assay results reported in PubChem BioAssay (EPA / NIEHS).
Records with an inconclusive call do not appear. Activity calls are given as the source filed them. How the source made its calls: active means hit-call score of the fitted dose curve at least 0.9, where 1 is the maximum; inconclusive means response in the unintended direction; inactive means score below 0.9.

These molecules were tested on HMG-CoA synthase (HMGCS2), HMGCS2 (gene 3158) (assay: CLD_HMGCS2_24hr: CellzDirect (CLD) Gene Expression Assay for HMG-CoA synthase (HMGCS2) at 24 hours (AID 2283691)).
Experimental: CLD_24hr is a cell-based, multiplexed-readout assay that uses hepatocyte, a human liver primary cell, with measurements taken at 24 hours after chemical dosing in a 96-well plate.CLD_HMGCS2_24hr is one of 16 assay component(s) measured or calculated from the CLD_24hr assay. It is designed to make measurements of mRNA induction, a form of inducible reporter, as detected with chemiluminescence signals by Quantitative Nuclease Protection Assay (qNPA) technology.Data from the assay component CLD_HMGCS2_24hr was analyzed at the endpoint, CLD_HMGCS2_24hr, in the positive analysis fitting direction relative to DMSO as the negative control and baseline of activity. Using a type of inducible reporter, gain-of-signal activity can be used to understand changes in the reporter gene as they relate to the gene HMGCS2. Furthermore, this assay endpoint can be referred to as a primary readout. To generalize the intended target to other relatable targets, this assay endpoint is annotated to the lyase intended target family, where subfamily is HMG-CoA synthase.
Human hepatocyte cultures were treated daily for two consecutive days with fresh dosing solutions containing appropriate concentrations of the 320 ToxCast chemicals (chemical identities were blinded to CellzDirect and other ToxCast collaborators), vehicle control (0.2% DMSO), and positive control inducers as summarized in Table 1. Due to the large number of treatment groups and chemicals examined, the ToxCast chemicals were divided into two groups (spanning two independent cultures of hepatocytes from separate donor preparations (Hu778: ToxCast plates 1 and 2; Hu776: ToxCast plates 3 and 4). Each preparation of human hepatocyte cultures was treated with respective vehicle control, medium only control, set of six positive controls/reference chemicals for the five hepatic receptor pathways, and a subset of eight of the ToxCast chemicals (indoxacarb, pyrithiobac-sodium, norflurazon, cyhalofop-butyl, methomyl, thiram, acetochlor, and propiconazole). These replicate data, coupled with internal replicates designed within the blinded ToxCast chemical library, provided additional data to evaluate interindividual differences between hepatocyte preparations and their potential impact on chemical profiles.Cell morphology and integrity were evaluated using phase-contrast microscopy as an indicator of hepatocyte cell health (Tyson & Green, 1987). Cultures for each treatment group (i.e., media, vehicle [0.2% DMSO], positive control inducers [multiple concentrations], and the ToxCast chemicals [multiple concentrations]) were observed and cell morphology was assessed relative to vehicle control cultures at each harvest time point (0, 6, 24, or 48 h). […] Images were evaluated at the conclusion of the study to assess changes in cell integrity and account for the effects of chemical exposure on uncharacteristic changes in concentration-dependent gene expression profiles. The results from these determinations of apparent cytotoxicity were annotated (yes/no) alongside the corresponding qNPA data for reference.At the conclusion of each treatment period, hepatocyte cultures (96-well) were washed with 1 volume of HBSS, lysed by addition of 25 ul ArrayPlate lysis buffer (HTG, Tucson, AZ), and 70 ul/well of Denaturation Oil, denatured by incubation at 95C for 10 min, and frozen at approximately -70C until analysis by nuclease protection assay (qNPA) (Roberts et al., 2007). For qNPA analysis, cell lysates were thawed at 50C for approximately 30 min, qNPA probes were added, and samples were incubated at 95C for 10 min to begin the detection process by denaturing the target RNA, dissociating the duplexes and secondary structure hybridization. At the conclusion of the hybridization period, S1 nuclease reagent was added to each sample to digest all nonprotected nucleotides at 50C for 60-90 min. […]

Structure (SMILES)	outcome	AC50
N#Cc1c(Cl)c(Cl)c(Cl)c(C#N)c1Cl	inactive	
O=C(O)CCCOc1ccc(Cl)cc1Cl	inactive	
O=C(O)COc1ccc(Cl)cc1Cl		22.5 nM (active)
Oc1ccc(Cl)cc1Cc1ccccc1	inactive	
COP(=O)(OC)OC=C(Cl)Cl	inactive	
COc1cc(OC)nc(NC(=O)NS(=O)(=O)c2cc(NC=O)ccc2C(=O)N(C)C)n1	inactive	
CCS(=O)(=O)c1cccnc1S(=O)(=O)NC(=O)Nc1nc(OC)cc(OC)n1	inactive	
O=C(O)C(F)(F)C(F)(F)C(F)(F)C(F)(F)C(F)(F)C(F)(F)C(F)(F)F	inactive	
[2H]C1([2H])[n+]2ccccc2-c2cccc[n+]2C1([2H])[2H]	inactive	
C#CCN1C(=O)COc2cc(F)c(N3C(=O)C4=C(CCCC4)C3=O)cc21	inactive	
OCCOc1ccccc1	inactive	
CNC(=O)Oc1cccc(N=CN(C)C)c1	inactive	
Oc1cc(Cl)ccc1Oc1ccc(Cl)cc1Cl	inactive	
CNC(=O)CSP(=S)(OC)OC	inactive	
COC(=O)c1ccccc1S(=O)(=O)NC(=O)Nc1nc(C)nc(OC)n1	inactive	
O=[N+]([O-])/N=C1\NCCN1Cc1ccc(Cl)nc1	inactive	
